Test results as given in the supplement of paper PMC4466236.
Over roughly 33,000 sequences, “E-score (dimensionless, -0.5 to 0.5)” has its median near -0.058; the highest 2% begin near 0.35. The sample holds the highest values, similar sequences and a random draw of the others, so the mix is not that of the screen.

System: MvaT
Assay: PBM 8-mer E-score (mean of HK and ME arrays) (E-score (dimensionless, -0.5 to 0.5)); higher = stronger relative binding preference
Method in brief: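 Full-length P. aeruginosa MvaT, with glutathione S-transferase fused to its N-terminus (cloned into pTH6838 by isothermal assembly), was tested by protein binding microarray using a previously described protocol. Two universal double-stranded 60-mer arrays (ME and HK) were used, each with a constant 25-mer primer region and a variable 35-mer region covering all 8-mers. The rank-based 8-mer E-score (-0.5 to 0.5) is the mean of the two arrays, parsed with a custom Python script.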

Row | Sequence | PBM 8-mer E-score
1 | ACAAATAT | 0.405
2 | ACATTTCA | 0.153
3 | TAATGTAA | 0.373
4 | ACAAATAC | 0.247
5 | GTCGAGAA | -0.0478
6 | CGCTTTAA | 0.0497
7 | GCTAGAGA | -0.188
8 | ACCAATAT | 0.282
9 | GTGAGCTA | -0.209
10 | CCCGGATA | -0.0749
11 | AATCAATT | 0.246
12 | ATAACATG | 0.235
13 | CATGATAC | 0.111
14 | AAGTTATT | 0.415
15 | AGAATAGG | -0.0847
16 | TATATACA | 0.456
17 | ATATTATG | 0.411
18 | ATTGCAAT | 0.27
19 | GGAAATCA | -0.0787
20 | ACAAAATG | 0.0821
21 | AAATAACC | 0.375
22 | AAGTATAT | 0.399
23 | AAATAACG | 0.331
24 | ATAAAAAA | 0.387
25 | ATGATCAC | -0.0926

Row | Sequence | PBM 8-mer E-score
26 | CCTATATC | 0.0838
27 | GAAATAAC | 0.3
28 | CCATTAAA | 0.329
29 | CTAATTAG | 0.35
30 | GAGTATTA | 0.269
31 | GAGCTGAC | -0.316
32 | TTAAAAAA | 0.305
33 | CGGGACAG | -0.151
34 | ACATTAAA | 0.359
35 | CCGAATAG | -0.0201
36 | CGAAATTC | 0.192
37 | GTTGGCCA | -0.0756
38 | CGTATATA | 0.378
39 | ACTACTTC | 0.117
40 | GAAATATA | 0.408
41 | ATACGGCG | -0.11
42 | CAATGTCC | -0.106
43 | AGTAATTA | 0.421
44 | AACGCTGC | 0.0312
45 | CGTTATTC | 0.24
46 | AAGTACTT | 0.41
47 | ATATACAT | 0.365
48 | GTGCGTTA | 0.133
49 | AGTTAACG | 0.204
50 | ACTTATCA | 0.196

Row | Sequence | PBM 8-mer E-score
51 | GAGGAAGA | -0.133
52 | AGGCCATG | -0.221
53 | ATTTCTGC | 0.125
54 | GGGACAGA | -0.12
55 | GTATTTCA | 0.223
56 | ATTCAAAC | 0.174
57 | AATTGCTG | 0.0923
58 | AATAGAAG | 0.0707
59 | ATTTAATC | 0.346
60 | TCTTATAA | 0.369
61 | ATACTAAG | 0.272
62 | CCCTACCC | -0.224
63 | GCAATAGA | 0.127
64 | GCTATTAA | 0.272
65 | CTCATTTA | 0.172
66 | AACATACA | 0.36
67 | ACAATAAG | 0.276
68 | AATTATCA | 0.325
69 | TCCTTCAA | -0.14
70 | AGGCACCA | -0.116
71 | CCTATTTA | 0.212
72 | ACTAGTTA | 0.345
73 | AATAAATA | 0.434
74 | CTCATTAA | 0.196
75 | CATAGGGA | -0.132

Row | Sequence | PBM 8-mer E-score
76 | GATAAAGA | 0.271
77 | AAAGCATA | 0.0331
78 | CTATAACC | 0.155
79 | AATAAGAT | 0.356
80 | CACTATAG | 0.196
81 | AACGCGTG | -0.0417
82 | GCCTACGA | -0.271
83 | GCCTAATA | 0.133
84 | ATTACTTC | 0.348
85 | CTTTGACC | -0.131
86 | CATATCAA | 0.174
87 | AAACAAAG | 0.192
88 | CAATTATA | 0.414
89 | ACCCAAAC | 0.192
90 | CATTCCCC | -0.183
91 | GAAGTATA | 0.263
92 | ACAGGCCG | -0.147
93 | ACTATGTG | 0.172
94 | AACTTAGT | 0.289
95 | CTATATTC | 0.204
96 | ATGAATTA | 0.295
97 | GCATAATA | 0.339
98 | GCCTGTCC | -0.241
99 | ATTAGCCC | 0.0535
100 | AACAAATG | 0.172

Row | Sequence | PBM 8-mer E-score
101 | AAACTATA | 0.334
102 | AACAGTGT | 0.123
103 | AAAAGTAA | 0.28
104 | ATGTATTA | 0.399
105 | TCGAATCA | -0.0287
106 | CAATTTTA | 0.293
107 | ATAGTTAA | 0.339
108 | ATCCTATA | 0.189
109 | ATATGTAC | 0.368
110 | AATATATG | 0.446
111 | ATACCCTC | -0.12
112 | CTGTGTGC | 0.0347
113 | CAGTAATA | 0.273
114 | GACTTATC | 0.0104
115 | TGTATAAA | 0.258
116 | GACTATAA | 0.316
117 | TAGAATAA | 0.306
118 | CCCTGATC | -0.224
119 | GCTGCTAA | -0.101
120 | ACTTTTAC | 0.211
121 | CCAATGAC | -0.153
